The subject of one assay is MCC-26. The assay can be described thus: qHTS assay to identify novel small-molecules to repurpose for Merkel cell carcinoma treatment (AID 1296009). Further: nearly all actives have a fitted effect of over 60% in size. Further: potency means the concentration at half of the fitted maximal effect. The conditions noted are these: MCC and control cell lines, CellTiter-Glo viability, 72 h; series mostly up to 46 µM. In short, it runs like this:
(§1)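 CellTiter-Glo luminescence after 72 hr compound exposure at 37 degree celsius gave cell viability. Libraries NPC and MIPE were run as 8- and 11-point dose responses; RLUs normalized to DMSO (negative) and no-cell (cytotoxicity) controls.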

The next assay relates to MKL-1. The description is as above. The conditions noted are these: MCC and control cell lines, CellTiter-Glo viability, 72 h; series mostly up to 46 µM. In short, it runs like this:
as §1
In general terms: Cellular ATP, detected with luciferase, serves as a proxy for viable cell number.

The next assay deals with MKL-2. Described as above. The conditions noted are these: MCC and control cell lines, CellTiter-Glo viability, 72 h; series mostly up to 46 µM. In short, it runs like this:
as §1

The subject of another assay is NIH3T3. Described as above. The conditions noted are these: MCC and control cell lines, CellTiter-Glo viability, 72 h; at 44.8 µM (top of the series) unless noted. In short, it runs like this: as §1
For the next assay, the system named is UISO. Described as above. The conditions noted are these: MCC and control cell lines, CellTiter-Glo viability, 72 h; series mostly up to 46 µM. In short, it runs like this: as §1
A further assay has as its system WaGa. Described as above. The conditions noted are these: MCC and control cell lines, CellTiter-Glo viability, 72 h; series mostly up to 46 µM. In short, it runs like this: as §1
A further assay deals with C33A. Nature of the assay: Primary qHTS to identify gynecologic anti-cancer compounds using libraries of approved drugs and bioactive compounds (AID 1345084). Further: nearly all actives have a fitted effect of over 55% in size. The conditions noted are these: Gynecologic cancer cell panel viability, ATPlite luminescence, 48 h; series mostly up to 57.5 µM. In short, it runs like this:
(§2)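 In this quantitative HTS, cell killing is estimated from loss of ATP-dependent luciferase light. Cells see five compound concentrations over a 48 h exposure.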
In general terms: qHTS replaces the single test concentration by a dilution series.

The subject of another assay is CAOV3. The assay is described as above. The conditions noted are these: Gynecologic cancer cell panel viability, ATPlite luminescence, 48 h; series mostly up to 57.5 µM. In short, it runs like this:
as §2

The subject of another assay is CASKI. The description is as above. The conditions noted are these: Gynecologic cancer cell panel viability, ATPlite luminescence, 48 h; series mostly up to 57.5 µM. In short, it runs like this:
as §2

The test system of a further assay is Es-2. Described as above. The conditions noted are these: Gynecologic cancer cell panel viability, ATPlite luminescence, 48 h; series mostly up to 57.5 µM. In short, it runs like this:
as §2

For a further assay, the system named is HeLa. The assay is described as above. The conditions noted are these: Gynecologic cancer cell panel viability, ATPlite luminescence, 48 h; series mostly up to 57.5 µM. In short, it runs like this:
as §2

In the next assay the test system is Hek293T. The assay is described as above. The conditions noted are these: Gynecologic cancer cell panel viability, ATPlite luminescence, 48 h, control line for the selectivity index; series mostly up to 57.5 µM. In short, it runs like this: as §2
Another assay deals with JEG-3. The assay is described as above. The conditions noted are these: Gynecologic cancer cell panel viability, ATPlite luminescence, 48 h; series mostly up to 57.5 µM. In short, it runs like this:
as §2

In another assay the test system is OV90. The assay is described as above. The conditions noted are these: Gynecologic cancer cell panel viability, ATPlite luminescence, 48 h; series mostly up to 57.5 µM. In short, it runs like this: as §2
The next assay has as its system PA-1. The description is as above. The conditions noted are these: Gynecologic cancer cell panel viability, ATPlite luminescence, 48 h; series mostly up to 57.5 µM. In short, it runs like this:
as §2

The test system of a further assay is SKOV3. The description is as above. The conditions noted are these: Gynecologic cancer cell panel viability, ATPlite luminescence, 48 h; series mostly up to 57.5 µM. In short, it runs like this: as §2
The test system of a further assay is Tov-21-G. The assay is described as above. The conditions noted are these: Gynecologic cancer cell panel viability, ATPlite luminescence, 48 h; series mostly up to 57.5 µM. In short, it runs like this: as §2
Another assay has as its system Tov112D. The description is as above. The conditions noted are these: Gynecologic cancer cell panel viability, ATPlite luminescence, 48 h; series mostly up to 57.5 µM. In short, it runs like this: as §2
Assay [1] can be described thus: Drug repurposing screens with cells derived from glioblastoma tumor samples (AID 1345199). Further: nearly all actives have a fitted effect of over 40% in size. Further: potency means the concentration at half of the fitted maximal effect. The conditions noted are these: GBM patient neurospheres viability, ATP luminescence, 48 h. In short, it runs like this: (§3)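 Primary testing used CD133+ neurospheres from four GBM patients, seven concentrations, 48 h exposure and ATP-based viability; confirmation added three slower-growing patient lines.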

For the next assay, the system named is astro. The assay is described as above. The conditions noted are these: viability, ATP luminescence, 48 h; series mostly up to 45.9 µM. In short, it runs like this: as §3
[2] abbreviates: at 45.9 µM (top of the series), tumour line B.
The mark [3] stands for this setting: at 45.9 µM (top of the series), tumour line D.
Setting [4] is: at 46 µM (top of the series), tumour line A.
The mark [5] stands for this setting: at 46.1 µM (top of the series), tumour line C.

Records with an inconclusive call do not appear. Values without a mark were called inactive. Active and inactive are the calls of the source. The call rests on the fitted dose curve; in most records, active means well fitted curve in the direction sought with a large enough effect; inconclusive means small, poorly fitted or top-dose-only effect, or another doubt; inactive means no such curve, though single readings can be large; an effect the other way counts as inactive or inconclusive.
On the % scale 0 is the no-effect control and ±100 the full control effect.

Turning to `CCc1ccc(CCOc2ccc(CC3SC(=O)NC3=O)cc2)nc1` (stereo not drawn), the Potency result in the assay with MCC-26, in the assay with MKL-1, with MKL-2, in the assay on UISO, in the assay on WaGa and in the assay with C33A was “inactive” throughout. Further, the Potency result with CAOV3, in the assay on CASKI, in the assay on Es-2, in the assay on HeLa, in the assay on Hek293T and in the assay on JEG-3 was “inactive” each time. Moreover, the Potency entry in the assay with OV90, in the assay with PA-1, in the assay on SKOV3, with Tov-21-G and in the assay on Tov112D was “inactive” in each case. For the same compound, the outcome in the assay with NIH3T3 was inactive. The activity, negative = cell killing in assay [1] (setting [2]) is -10.3%; in [1] (setting [3]) it was -17.6%.
For `Cc1[nH]c(=O)c(C#N)cc1-c1ccc2nccn2c1`, the Potency result in the assay with MCC-26, with MKL-1, in the assay on MKL-2, in the assay with UISO, in the assay on WaGa and with C33A was “inactive” throughout. In addition, the Potency result in the assay with CAOV3, in the assay with CASKI, in the assay with Es-2, in the assay on HeLa, in the assay with Hek293T and with JEG-3 was “inactive” each time. The Potency entry in the assay with OV90, in the assay on PA-1, in the assay on SKOV3, in the assay with Tov-21-G, with Tov112D and with astro was “inactive” throughout. For the same compound, the outcome in the assay with NIH3T3 was inactive. Besides, the activity, negative = cell killing in [1] (setting [2]) is -4%; in [1] (setting [3]), 0.316%; in assay [1] (setting [4]), -27%; in assay [1] (setting [5]) it was -6.47%.
On to `Cc1[nH]c(=O)c(C#N)cc1-c1ccncc1`, for which the Potency entry with MCC-26, in the assay on MKL-1, with MKL-2, in the assay with UISO, in the assay on WaGa and with C33A was “inactive” each time. The Potency result in the assay on CAOV3, with CASKI, in the assay with Es-2, with HeLa, in the assay with Hek293T and in the assay with JEG-3 was “inactive” each time. The Potency result in the assay on OV90, in the assay with PA-1, with SKOV3, with Tov-21-G, in the assay on Tov112D and in the assay with astro was “inactive” each time. In the assay with NIH3T3, the compound was classed as inactive. Moreover, the activity, negative = cell killing is -10.7% in assay [1] (setting [2]); 4.86% in assay [1] (setting [3]); -23.5% in assay [1] (setting [4]); 2.71% in assay [1] (setting [5]); -14.8% in assay [1] (at 91.6 µM (top of the series), tumour line B); 7.24% in assay [1] (at 91.6 µM (top of the series), tumour line D). For the same compound, in assay [1] (at 99.2 µM (top of the series), tumour line C), the activity, negative = cell killing was -28.5%.
For `CO[C@@H]1[C@H](N(C)C(=O)c2ccccc2)C[C@H]2O[C@]1(C)n1c3ccccc3c3c4c(c5c6ccccc6n2c5c31)C(=O)NC4`, in the assay on MCC-26, the Potency was 4.69 µM (active).
Turning to `C[C@@H]1CN(Cc2ccc(F)cc2)[C@@H](C)CN1C(=O)c1cc2c(C(=O)C(=O)N(C)C)cn(C)c2cc1Cl`, the compound was called inactive in the assay with NIH3T3.
On the same count and under the same terms, the result for `O=S(=O)(N=Cc1c(O)ccc2ccccc12)c1cccs1` reads “inactive”.
`NNCCc1ccccc1`: the activity, negative = cell killing in [1] (at 20 µM (top of the series), tumour line C) was -0.565%; in [1] (at 21.2 µM (top of the series), tumour line B), -10.9%.
Take `NC(=O)c1cnccn1`: the activity, negative = cell killing in assay [1] (setting [4]) was -24.5%.
Take `Cc1cn[nH]c1`: in assay [1] (setting [4]), the activity, negative = cell killing is -17.3%.
On to `Cc1ccc(N(CC2=NCCN2)c2cccc(O)c2)cc1`, for which the Potency in [1] (tumour line A) was 14.1 µM (active).
Regarding `CCCc1nn(C)c2c(=O)[nH]c(-c3cc(S(=O)(=O)N4CCN(C)CC4)ccc3OCC)nc12`, the Potency in assay [1] (tumour line A) was 22.4 µM (active).
In the case of `CCOc1cc(C(=O)Nc2ccc(Cl)c(-c3nc4ccccc4[nH]3)c2)cc(OCC)c1OCC`, the Potency result in the assay with MCC-26, with MKL-1, in the assay with WaGa, in the assay on CAOV3, in the assay on CASKI and with Es-2 was “inactive” each time. In addition, the Potency result in the assay with HeLa, in the assay with Hek293T, in the assay with JEG-3, with OV90, in the assay on PA-1 and with Tov-21-G was “inactive” each time. The Potency result in the assay with Tov112D is “inactive”. Besides, in the assay on NIH3T3, the outcome was inactive.
As for `COc1c(Cl)cc2c([nH]c3cnccc32)c1NC(=O)c1cccnc1C`, the Potency result in the assay on MCC-26, with MKL-1, in the assay on MKL-2, in the assay with UISO, in the assay on WaGa and with C33A was “inactive” in each case. The Potency entry with CAOV3, in the assay with CASKI, with Es-2, with HeLa, in the assay with Hek293T and in the assay on JEG-3 was “inactive” in each case. For the same compound, the Potency result in the assay on OV90, in the assay on PA-1, with Tov-21-G and in the assay with Tov112D was “inactive” throughout.

(Values after PubChem BioAssay (NCATS).)
